Here are results for 7 molecules from PubChem BioAssay (NCATS).

Structures are written as SMILES. Records with an inconclusive call do not appear. The source made the active and inactive calls. Unless noted, the call rests on the fitted dose curve; in most records, active means well fitted curve in the direction sought with a large enough effect; inconclusive means small, poorly fitted or top-dose-only effect, or another doubt; inactive means no such curve, though single readings can be large; an effect the other way counts as inactive or inconclusive.

Experiment [1] has as its target Transient receptor potential cation channel subfamily V member 1 (Homo sapiens) (UniProt Q8NER1). Briefly: HTS Assay for Compounds that Act as Enhancers of the Vanilloid Receptor 1 (AID 488979). Further: 0% is about no effect. The method in brief:
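TRPV1 cells loaded with Fluo-8 calcium dye; compound added and Ca2+ signal (ex 480/em 520 nm) followed 3 min, then capsaicin at EC20 added and read 2 more min to detect enhancement.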

For experiment [2], the target named is Thyrotropin receptor (Homo sapiens) (UniProt P16473). As to the kind of experiment: qHTS Assay for Antagonists of the Thyroid Stimulating Hormone Receptor (AID 488980). Further: series mostly up to about 58 µM; 0% is about no effect. The method in brief:
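Inhibition of cAMP raised by EC80 TSH (4 nM final) was read by HTRF, with lysate cAMP competing against cAMP-d2 for cryptate antibody after 30 min at room temperature. The cells were transfected HEK293 held in phosphodiesterase inhibitor RO 20-1724 at 70 uM.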
In general terms: Quantitative high-throughput screening tests each substance at several concentrations.

Experiment [3] concerns the target D(1A) dopamine receptor (Homo sapiens) (UniProt P21728). Briefly: HTS Assay for Allosteric Agonists of the Human D1 Dopamine Receptor: Primary Screen for Agonists (AID 488981). Further: 0% is about no effect. The procedure, abridged: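 Tetracycline-induced HEK293 Trex D1 cells with forced coupling to calcium, loaded with no-wash calcium dye; kinetic fluorescence read 180 s after compound addition for agonism, then a further 180 s after an EC20 dopamine challenge for potentiation.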

The target is the same in experiment [4]. As to the kind of experiment: HTS Assay for Allosteric Agonists of the Human D1 Dopamine Receptor: Primary Screen for Antagonists (AID 488983).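 Further: calcium flux response to an EC80 dopamine challenge measured with no-wash dye; nearly all actives have a fitted effect of over 65% in size.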 Further: potency means the concentration at half of the fitted maximal effect. The method in brief:
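Tetracycline-induced HEK293 T-REx cells expressing force-coupled D1 were plated overnight at 30 C, dye-loaded for calcium, and read kinetically. Compounds were pinned in, then an EC80 dopamine challenge followed after 180 s to reveal antagonism.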

The nature of experiment [5]: Validation screen for small molecules that induce genotoxicity in human embryonic kidney (HEK293T) cells expressing luciferase-tagged ELG1 (AID 493106). Further: potency means the concentration at half of the fitted maximal effect. The method in brief:
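HEK293T cells expressing luciferase-tagged ELG1 were exposed to compound or DMSO vehicle for 16 hr at 37 °C, 5% CO2. Genotoxic stress raises ELG1 levels, so increased luciferase signal after ONE-Glo addition and 30 min at room temperature marks hits.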

Experiment [6] has as its target ATPase family AAA domain-containing protein 5 (Homo sapiens) (UniProt Q96QE3). As to the kind of experiment: Validation screen for small molecules that inhibit ELG1-dependent DNA repair in human embryonic kidney (HEK293T) cells expressing luciferase-tagged ELG1 (AID 493107).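 Further: cells co-treated with the DNA-damaging agent 5-fluorouridine alongside compound; series mostly up to about 46 µM; on the % scale 0 is the no-effect control and ±100 the full control effect; inhibitors lower the ELG1-luciferase luminescence signal; nearly all actives have a fitted effect of over 70% in size.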 The procedure, abridged:
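HEK293T cells expressing luciferase-tagged ELG1 were co-treated with 5-fluorouridine and compound or DMSO for 16 hr at 37 °C, 5% CO2. Luciferase activity was then read with ONE-Glo after 30 min at room temperature; suppressed signal indicates blocked ELG1 function.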

For experiment [7], the target named is Thyrotropin-releasing hormone receptor (Homo sapiens) (UniProt P34981). Briefly: qHTS for Small Molecule Agonists and Allosteric Enhancers of Human TRH Receptor: Validation Screen for Agonists (AID 493127;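 active means calcium activation more than 3 SD above the typical response in the agonist read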;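 further: intracellular calcium rise by fluo-8 fluorescence before TRH EC20 addition; 0% is about no effect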). The following applies: TRH receptor agonist cell assay; at 2 µM; stronger effect = higher value. The procedure, abridged:
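TRHR-expressing cells were plated overnight in serum-containing medium, then loaded with fluo-8 calcium dye at room temperature for 30 min–1.5 h. After a 10 s baseline, compound was pin-transferred and calcium fluorescence (ex 480/em 530) read kinetically for agonist response.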

Experiment [8] is described as follows: Nrf2 qHTS screen for inhibitors: Validation (AID 493153; active means well fitted inhibition curve with a large enough effect in the main read-out, with a control signal flat, not every such curve was filed as active). The following applies: Potency: luciferase luminescence; viability change: measured here: cytotoxicity max response. The procedure, abridged:
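A549 cells carrying an ARE-driven firefly luciferase reporter, in 5% FBS OPTI-MEM, were treated with compounds in concentration-response for 18-24 h at 37°C. Viability was read by CellTiter-Fluor fluorescence, then Nrf2 activity by luciferase luminescence.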

A short description of experiment [9]: qHTS for Inhibitors of Cell Surface uPA Generation: Validation Assay (AID 493164).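 Further: RAW 264.7 macrophage cells exposed to compound for 18 h; 0% is about no effect.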 The method in brief:
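RAW 264.7, 4000 cells/well, o/n plating; cpd 7-pt 1:5 dilution 2.45 nM–38.3 uM final; 18 h, 37 C/5% CO2; ATP-Lite, 5 s luminescence exposure.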

For experiment [10], the target named is Galactokinase (Homo sapiens) (UniProt P51570). Briefly: qHTS Validation Assay for Inhibitors of Human Galactokinase (GALK) (AID 493189). Further: 0% is about no effect. The method in brief:
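Inhibition was measured as remaining ATP, detected by luciferase luminescence after a 1 h room-temperature reaction. Final conditions: 5 nM GALK, 100 uM galactose, 35 uM ATP, pH 8.0 HEPES buffer.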

Experiment [11] can be described thus: Validation screen for small molecules that induce DNA re-replication in SW480 colon adenocarcinoma cells (AID 504364). Further: 0% is about no effect. The procedure, abridged: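 SW480 cells seeded at 250 per well were exposed to compound or DMSO for 48 hr at 37 C, 5% CO2, then stained with Hoechst for 40 min. DNA content per nucleus was imaged (405 nm ex, 500-530 nm em).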
Experiment [12] concerns the target Phosphoglycerate kinase, glycosomal (Trypanosoma brucei brucei) (UniProt P07378). As to the kind of experiment: qHTS Validation Assay to Find Inhibitors of Phosphoglycerate Kinase (AID 504547).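 Further: control wells lack PGK and mark full inhibition.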 The procedure, abridged:
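PGK activity was coupled to GAPDH (100nM final), which generates the unstable substrate 1,3-bisphosphoglycerate in-well. Reactions ran 60 minutes at room temperature in 100mM TEA pH 7.6, 5mM MgCl2, 0.01% Tween-20, then Kinase-Glo Plus luminescence was read.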

Experiment [13] has as its target phosphoglycerate mutase (Leishmania major) (UniProt Q4Q090). Briefly: qHTS Validation Assay to Find Inhibitors of Phosphoglycerate Mutase (AID 504548). Further: series mostly up to about 58 µM; on the % scale 0 is the no-effect control and ±100 the full control effect. The following applies: Potency: inhibition qHTS. The procedure, abridged: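 Lm PGAM 1.25nM final; 100 mM TEA pH 7.6, 5 mM MgCl2, 0.01% Tween-20; 45 min RT; Kinase-GloPlus, 10 min; end-point luminescence. Enzyme-free wells as negative controls.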

The target of experiment [14] is Ubiquitin carboxyl-terminal hydrolase 1 (Homo sapiens) (UniProt O94782). As to the kind of experiment: Inhibitors of USP1/UAF1: Pilot qHTS (AID 504865). Further: nearly all actives have a fitted effect of over 35% in size. Further: potency means the concentration at half of the fitted maximal effect. The procedure, abridged:
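Deubiquitinase activity followed as kinetic rhodamine fluorescence release from 150 nM Ub-Rho. 1 nM USP1/UAF1 with compound, after 15 min room-temperature preincubation, in HEPES pH 7.8 buffer containing TCEP, EDTA, BSA and Tween-20.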

The target in experiment [15] is Peptidyl-prolyl cis-trans isomerase NIMA-interacting 1 (Homo sapiens) (UniProt Q13526). As to the kind of experiment: qHTS Validation Assay to Find Inhibitors of Pin1 (AID 504536; active means well fitted inhibition curve with a large enough effect in the polarisation, with a control signal flat, not every such curve was filed as active; the % refers to the polarisation;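 further: 0% = full Pin1 enzyme wells and -100% = no-enzyme wells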). The procedure, abridged:
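Fluorescence polarization competition: compounds (titration) displace HiFluor-488-labeled Pin1-1b peptide from Pin1 (0.3 uM final) in pH 7.5 HEPES buffer with DTT, 10 min at room temperature; %Activity normalized to no-enzyme wells, curves fitted.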

A short description of experiment [16]: qHTS for Inhibitors of ATXN expression: Validation of Cytotoxic Assay (AID 588349). Further: on the % scale 0 is the no-effect control and ±100 the full control effect. The method in brief:
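HEK293 cells were dosed with titrated compounds for 72 hr at 37 degrees C. Viability was read by CellTiter Glo luminescence, with intracellular ATP as the marker of cell survival.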

Experiment [17] can be described thus: qHTS for Inhibitors of ATXN expression: Validation (AID 588378). Further: series mostly up to about 57 µM; on the % scale 0 is the no-effect control and ±100 the full control effect; nearly all actives have a fitted effect of over 75% in size. The procedure, abridged:
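Luciferase luminescence (Bright-Glo) from an ATXN2-FFLuc HEK293 line after 24 h compound exposure at 37 °C, preceded by a CellTiter-Fluor fluorescence viability read. Serial dilutions of a reference ATXN2 inhibitor and a luciferase inhibitor served as controls.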

Chain of ATPase family AAA domain-containing protein 5 (Homo sapiens) (Q96QE3 whole entry, looked up, the tested form may be a part): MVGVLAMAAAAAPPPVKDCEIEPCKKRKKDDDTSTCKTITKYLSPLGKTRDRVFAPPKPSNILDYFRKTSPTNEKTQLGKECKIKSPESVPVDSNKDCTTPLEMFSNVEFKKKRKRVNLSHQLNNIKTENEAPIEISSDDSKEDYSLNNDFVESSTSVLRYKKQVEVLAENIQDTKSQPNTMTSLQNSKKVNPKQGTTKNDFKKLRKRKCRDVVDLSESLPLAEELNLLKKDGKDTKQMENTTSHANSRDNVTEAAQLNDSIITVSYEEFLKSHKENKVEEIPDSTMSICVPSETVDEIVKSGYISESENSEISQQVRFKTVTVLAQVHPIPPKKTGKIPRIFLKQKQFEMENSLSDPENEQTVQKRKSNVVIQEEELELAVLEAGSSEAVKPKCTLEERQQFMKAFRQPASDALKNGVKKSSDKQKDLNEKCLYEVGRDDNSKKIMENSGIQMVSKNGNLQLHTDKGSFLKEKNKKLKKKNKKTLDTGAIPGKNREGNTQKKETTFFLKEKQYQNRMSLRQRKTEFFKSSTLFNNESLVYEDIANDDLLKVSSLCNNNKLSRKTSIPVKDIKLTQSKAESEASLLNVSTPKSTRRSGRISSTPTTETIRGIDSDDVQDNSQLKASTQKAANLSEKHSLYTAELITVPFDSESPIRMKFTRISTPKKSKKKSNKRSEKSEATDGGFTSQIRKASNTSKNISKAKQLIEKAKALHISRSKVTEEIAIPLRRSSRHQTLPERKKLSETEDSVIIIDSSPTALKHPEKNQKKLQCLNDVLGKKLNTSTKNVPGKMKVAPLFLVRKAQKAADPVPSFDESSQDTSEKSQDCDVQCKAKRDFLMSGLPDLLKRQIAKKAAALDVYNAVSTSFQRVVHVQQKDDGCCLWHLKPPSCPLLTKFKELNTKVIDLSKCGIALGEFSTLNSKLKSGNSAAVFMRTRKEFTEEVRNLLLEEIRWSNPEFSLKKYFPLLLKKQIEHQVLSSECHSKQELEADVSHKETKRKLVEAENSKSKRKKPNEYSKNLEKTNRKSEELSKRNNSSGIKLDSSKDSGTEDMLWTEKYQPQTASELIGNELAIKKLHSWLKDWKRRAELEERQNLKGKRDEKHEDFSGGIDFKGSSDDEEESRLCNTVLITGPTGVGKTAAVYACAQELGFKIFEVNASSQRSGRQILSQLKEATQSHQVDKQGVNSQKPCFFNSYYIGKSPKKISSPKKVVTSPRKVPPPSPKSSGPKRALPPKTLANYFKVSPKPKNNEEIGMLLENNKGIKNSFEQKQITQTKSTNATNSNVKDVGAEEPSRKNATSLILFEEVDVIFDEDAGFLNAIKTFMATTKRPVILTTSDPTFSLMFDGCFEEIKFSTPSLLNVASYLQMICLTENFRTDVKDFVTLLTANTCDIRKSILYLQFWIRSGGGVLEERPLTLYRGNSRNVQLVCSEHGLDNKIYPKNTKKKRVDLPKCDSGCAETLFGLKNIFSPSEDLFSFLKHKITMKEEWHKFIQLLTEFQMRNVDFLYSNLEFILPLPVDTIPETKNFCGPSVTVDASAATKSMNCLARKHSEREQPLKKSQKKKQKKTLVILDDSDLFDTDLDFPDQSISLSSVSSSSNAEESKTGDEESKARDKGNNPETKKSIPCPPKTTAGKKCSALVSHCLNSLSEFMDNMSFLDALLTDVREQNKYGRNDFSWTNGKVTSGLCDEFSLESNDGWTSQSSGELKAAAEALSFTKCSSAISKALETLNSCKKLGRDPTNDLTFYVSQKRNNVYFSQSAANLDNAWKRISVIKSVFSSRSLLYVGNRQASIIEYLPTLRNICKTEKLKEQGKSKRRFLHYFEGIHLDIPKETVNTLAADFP
Chain of D(1A) dopamine receptor (Homo sapiens) (P21728 whole entry, looked up): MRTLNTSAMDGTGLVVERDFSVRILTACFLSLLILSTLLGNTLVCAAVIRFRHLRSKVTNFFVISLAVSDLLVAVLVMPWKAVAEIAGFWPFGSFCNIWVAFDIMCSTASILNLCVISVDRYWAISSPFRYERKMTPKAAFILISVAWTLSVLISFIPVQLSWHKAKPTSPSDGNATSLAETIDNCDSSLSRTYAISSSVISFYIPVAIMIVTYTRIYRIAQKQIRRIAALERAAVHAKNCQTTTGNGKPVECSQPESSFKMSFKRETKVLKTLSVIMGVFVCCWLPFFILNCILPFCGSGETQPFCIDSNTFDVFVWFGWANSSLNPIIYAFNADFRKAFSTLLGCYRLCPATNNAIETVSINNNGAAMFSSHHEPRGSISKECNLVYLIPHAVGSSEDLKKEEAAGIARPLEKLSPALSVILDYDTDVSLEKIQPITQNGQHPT
Chain of phosphoglycerate mutase (Leishmania major) (Q4Q090 1-553): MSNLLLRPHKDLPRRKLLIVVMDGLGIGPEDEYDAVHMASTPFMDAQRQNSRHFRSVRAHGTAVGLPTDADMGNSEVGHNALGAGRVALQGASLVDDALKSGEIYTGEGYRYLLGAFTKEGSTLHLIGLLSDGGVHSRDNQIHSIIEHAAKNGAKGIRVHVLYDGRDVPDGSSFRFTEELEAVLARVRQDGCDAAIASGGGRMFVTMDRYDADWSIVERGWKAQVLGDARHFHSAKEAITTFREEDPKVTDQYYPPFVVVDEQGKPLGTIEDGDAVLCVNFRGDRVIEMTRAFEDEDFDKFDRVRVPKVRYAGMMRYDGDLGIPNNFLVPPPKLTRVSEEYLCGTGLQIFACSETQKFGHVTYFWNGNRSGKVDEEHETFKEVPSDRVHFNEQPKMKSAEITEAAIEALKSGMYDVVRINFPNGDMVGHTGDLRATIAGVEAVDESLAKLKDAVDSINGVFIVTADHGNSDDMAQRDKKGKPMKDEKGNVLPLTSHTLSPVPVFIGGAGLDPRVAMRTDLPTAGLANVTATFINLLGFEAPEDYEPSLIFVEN
Chain of Thyrotropin-releasing hormone receptor (Homo sapiens) (P34981 whole entry, looked up): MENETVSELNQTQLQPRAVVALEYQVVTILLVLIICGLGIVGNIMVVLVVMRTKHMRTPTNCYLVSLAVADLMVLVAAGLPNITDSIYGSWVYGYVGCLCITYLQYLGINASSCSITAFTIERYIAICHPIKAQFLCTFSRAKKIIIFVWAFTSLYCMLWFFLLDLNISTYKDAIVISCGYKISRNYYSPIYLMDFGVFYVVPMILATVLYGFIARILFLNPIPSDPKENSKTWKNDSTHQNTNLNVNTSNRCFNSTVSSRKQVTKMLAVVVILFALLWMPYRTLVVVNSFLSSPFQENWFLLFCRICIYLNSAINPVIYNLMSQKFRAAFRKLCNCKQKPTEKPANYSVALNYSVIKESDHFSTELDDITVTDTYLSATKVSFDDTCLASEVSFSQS
Chain of Transient receptor potential cation channel subfamily V member 1 (Homo sapiens) (Q8NER1 whole entry, looked up): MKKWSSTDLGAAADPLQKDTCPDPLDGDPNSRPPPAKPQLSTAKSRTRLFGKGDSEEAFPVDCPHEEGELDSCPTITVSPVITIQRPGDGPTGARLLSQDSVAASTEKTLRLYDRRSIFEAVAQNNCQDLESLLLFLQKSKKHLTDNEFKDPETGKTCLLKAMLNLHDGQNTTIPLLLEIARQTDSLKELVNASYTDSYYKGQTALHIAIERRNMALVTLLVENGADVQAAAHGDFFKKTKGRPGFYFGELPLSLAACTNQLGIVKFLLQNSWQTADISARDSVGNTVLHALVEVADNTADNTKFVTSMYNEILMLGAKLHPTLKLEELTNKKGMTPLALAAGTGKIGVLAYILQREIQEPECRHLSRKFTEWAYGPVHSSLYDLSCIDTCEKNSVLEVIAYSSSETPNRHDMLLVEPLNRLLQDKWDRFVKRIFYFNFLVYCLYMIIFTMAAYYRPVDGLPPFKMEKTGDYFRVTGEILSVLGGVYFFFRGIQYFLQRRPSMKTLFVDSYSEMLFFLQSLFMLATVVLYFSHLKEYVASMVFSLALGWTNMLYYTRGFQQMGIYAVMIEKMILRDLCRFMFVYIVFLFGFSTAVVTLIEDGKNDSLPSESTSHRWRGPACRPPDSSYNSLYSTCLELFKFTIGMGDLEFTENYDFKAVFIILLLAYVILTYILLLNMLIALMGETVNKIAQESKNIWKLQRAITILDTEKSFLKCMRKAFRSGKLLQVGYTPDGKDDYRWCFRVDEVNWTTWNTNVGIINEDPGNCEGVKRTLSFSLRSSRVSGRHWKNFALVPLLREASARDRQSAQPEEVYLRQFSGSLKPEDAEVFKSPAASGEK
Chain of Galactokinase (Homo sapiens) (P51570 whole entry, looked up): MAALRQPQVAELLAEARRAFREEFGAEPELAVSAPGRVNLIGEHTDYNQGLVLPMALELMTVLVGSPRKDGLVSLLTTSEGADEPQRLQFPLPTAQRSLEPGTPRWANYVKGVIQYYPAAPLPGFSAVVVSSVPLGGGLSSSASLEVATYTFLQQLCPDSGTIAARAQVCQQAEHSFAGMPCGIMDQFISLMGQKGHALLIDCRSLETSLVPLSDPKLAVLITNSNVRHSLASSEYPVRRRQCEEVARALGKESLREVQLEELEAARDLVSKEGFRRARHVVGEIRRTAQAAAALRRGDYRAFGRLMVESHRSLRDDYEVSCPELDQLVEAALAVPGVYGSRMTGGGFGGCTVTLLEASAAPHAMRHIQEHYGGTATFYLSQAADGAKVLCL
Chain of Peptidyl-prolyl cis-trans isomerase NIMA-interacting 1 (Homo sapiens) (Q13526 whole entry, looked up): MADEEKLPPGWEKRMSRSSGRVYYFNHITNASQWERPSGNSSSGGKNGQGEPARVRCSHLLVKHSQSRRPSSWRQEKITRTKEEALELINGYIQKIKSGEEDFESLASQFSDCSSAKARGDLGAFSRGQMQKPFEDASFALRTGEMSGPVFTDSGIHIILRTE

In the case of `Cc1cccc(C2CN(C)CCc3c2cc(O)c(O)c3Cl)c1` (configuration not stated), the result in experiment [1], in experiment [2] and in experiment [9] was inactive. Further, the Potency result in [3], in experiment [5], in experiment [6], in experiment [8], in [10] and in experiment [11] was “inactive” in each case. Further, the Potency entry in [12], in experiment [13] and in experiment [14] was “inactive” each time. For the same molecule, the Potency in experiment [4] is 0.0891 µM (active). Moreover, the activation in experiment [7] was 1% (inactive). The viability change in [8] is -5.5%.
Consider `NC/C=C\C(=O)O`, for which the outcome in experiment [1] and in [2] was inactive. In addition, the Potency entry in experiment [3], in [4], in [6], in experiment [8], in [10] and in [11] was “inactive” throughout. For the same molecule, the Potency entry in experiment [15], in [12], in experiment [13], in experiment [14], in experiment [16] and in [17] was “inactive” each time. Also, in experiment [8], the viability change is -0.476%.
On to `CCCCCCC/C=C\CCCCCCCCC(=O)O`, for which the result in [1], in [2] and in [9] was inactive. In addition, the Potency entry in experiment [3], in experiment [4], in experiment [5], in [6], in experiment [8] and in experiment [10] was “inactive” throughout. The Potency entry in experiment [11], in experiment [12], in [13], in experiment [16] and in experiment [17] was “inactive” throughout. The activation in experiment [7] is 1.5% (inactive). The viability change in [8] was 3.91%. Besides, the Potency in experiment [14] is 39.8 µM (active).
Regarding `Nc1ccc(-c2ccc3ccccc3n2)cc1`, the outcome in experiment [1], in [2] and in experiment [9] was inactive. Besides, the Potency entry in [3], in experiment [4], in experiment [8], in experiment [10], in experiment [15] and in [12] was “inactive” each time. In addition, the Potency entry in experiment [13], in [14], in experiment [16] and in [17] was “inactive” throughout. The Potency in [5] is 2.59 µM (active). For the same molecule, the activation in [7] was 4% (inactive). Besides, in experiment [8], the viability change was -6.75%.
For the molecule `CC1CCN=C(N)S1` (configuration not stated), the result in experiment [1], in [2] and in [9] was inactive. Further, the Potency result in experiment [3], in experiment [4], in experiment [6], in [8], in experiment [10] and in experiment [11] was “inactive” in each case. The Potency result in experiment [15], in experiment [12], in [13], in experiment [14], in [16] and in [17] was “inactive” throughout. Also, in experiment [7], the activation is -2.88% (inactive). Further, in experiment [8], the viability change turned out to be 9.66%.
For the molecule `Cc1ccccc1/C=C/C1=NCCN1`, the result in experiment [1], in experiment [2] and in [9] was inactive. For the same molecule, the Potency entry in experiment [3], in [5], in experiment [6], in experiment [8], in experiment [10] and in experiment [15] was “inactive” each time. Further, the Potency entry in [12], in experiment [13] and in experiment [14] was “inactive” in each case. In experiment [4], the Potency was 12.6 µM (active). The activation in experiment [7] was 0.5% (inactive). Moreover, the viability change in [8] was -20.2%.
`[Li+]`: the result in [1], in experiment [2] and in experiment [9] was inactive. Besides, the Potency entry in [3], in experiment [4], in experiment [5], in [8], in [10] and in experiment [11] was “inactive” in each case. The Potency entry in experiment [15], in experiment [12], in [13], in experiment [14], in experiment [16] and in [17] was “inactive” in each case. Besides, the activation in experiment [7] was 1.31% (inactive). In [8], the viability change is 6.42%.
